Measurements reported in the supplement of paper PMC13380429.
Counter-ions that a name gives are not always drawn. A number with no mark means an inactive call.

System: Vero E6 infected with SARS-CoV-2
Experiment: inhibition of SARS-CoV-2 cytopathic effect; higher = more antiviral protection, active = above 15
Details: 48 h

Compound | inhibition of SARS-CoV-2 cytopathic effect (1 nM) [%] | inhibition of SARS-CoV-2 cytopathic effect (8.33 nM) [%] | inhibition of SARS-CoV-2 cytopathic effect (100 nM) [%] | inhibition of SARS-CoV-2 cytopathic effect (833.33 nM) [%] | inhibition of SARS-CoV-2 cytopathic effect (10000 nM)
Cc1cc(Nc2nc(N[C@@H](C)c3ncc(F)cn3)ncc2Cl)[nH]n1 | -1.19 | -0.46 | -0.68 | 0.25 | 0.25%
O=C(NCc1ccc(F)cc1)N1CCN2C(=O)OC(c3ccccc3)(c3ccccc3)[C@@H]2C1 (racemic) | 1.17 | 1.29 | 3.05 | 3.22 | -6.01%
CNCCc1cnc[nH]1 [N-alpha-methylhistamine-dihydrochloride] | 0.16 | 2.71 | 2.12 | -0.59 | 1.37%
COc1ccc(NS(=O)(=O)c2ccc(/N=N/c3ccc(O)c(C(=O)O)c3)cc2)nn1 [salazodine] | 0.92 | 3.48 | 1.53 | -1.71 | -1.01%
CN(CC(=O)O)C(=N)N [creatine] | -2.18 | 1.25 | -2.37 | -1.57 | -4.4%
C[C@@H](c1ncncc1F)[C@](O)(Cn1cncn1)c1ccc(F)cc1F [voriconazole] | 0.72 | 2.08 | -2.48 | -0.46 | 1.37%
CS(=O)(=O)CCNCc1nc(-c2ccc3ncnc(Nc4ccc(OCc5cccc(F)c5)c(Cl)c4)c3c2)cs1 | 1.4 | 3.81 | 0.15 | -4.71 | -4.14%
CCCCCCOc1nsnc1C1=CCCN(C)C1 [xanomeline] | 0.86 | -0.07 | -1.23 | -1.94 | -0.8%
CC[C@H](C)C(=O)O[C@H]1C[C@H](O)C=C2C=C[C@H](C)[C@H](CC[C@@H](O)C[C@@H](O)CC(=O)O)[C@H]21 | 0.27 | 3.73 | 2.53 | 6.3 | 1.69%
Nc1nc(=O)n([C@@H]2CS[C@H](CO)O2)cc1F [emtricitabine] | -0.33 | -2.03 | 4.2 | -0.69 | -0.34%
O=C(O[C@H]1[C@H](OC(=O)c2cccnc2)[C@@H](OC(=O)c2cccnc2)[C@H](OC(=O)c2cccnc2)[C@@H](OC(=O)c2cccnc2)[C@H]1OC(=O)c1cccnc1)c1cccnc1 [inositol-hexanicotinate] | 2.01 | 3.15 | 2.82 | 0.04 | 0.85%
COc1cc2c(cc1OC)[C@@H](Cc1cc(OC)c(OC)c(OC)c1)[N+](C)(CCCOC(=O)CC/C=C/CCC(=O)OCCC[N+]1(C)CCc3cc(OC)c(OC)cc3[C@H]1Cc1cc(OC)c(OC)c(OC)c1)CC2 (stereo not given in full) [mivacurium] | -2.73 | -1.95 | 2.74 | 3.32 | 0.83%
CCC[N+]12[C@H](O)[C@@H](CC)[C@@H]3C[C@H]1[C@@H]1N(C)c4ccccc4[C@]14C[C@H]2[C@@H]3[C@H]4O [neo-gilurytmal] | -1.96 | -1.28 | 0.64 | 1.4 | -3.83%
CCCCCC(=O)O[C@]1(C(C)=O)CC[C@H]2[C@@H]3CCC4=CC(=O)CC[C@]4(C)[C@H]3CC[C@@]21C [17-hydroxyprogesterone-caproate] | -1.12 | 1.14 | 1.12 | 1.58 | 5.84%
CCCCN1[C@@H]2CC[C@H]1C[C@@H](OC(c1ccc(F)cc1)c1ccc(F)cc1)C2 | -4.04 | 0.46 | 3.9 | 2.41 | 37% (active)
O=C(CCCN1CCC(O)(c2ccc(Cl)cc2)CC1)c1ccc(F)cc1 [haloperidol] | 0.65 | 1.48 | -0.07 | 0.5 | -1.23%
